Source: PubChem BioAssay (NCI)
Compounds without any hit were thinned out: in the full panel of roughly 83,000, 20% have a hit.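 Results are percent growth after 48 hours of single-concentration exposure. 100 means growth as in untreated cells, lower positive values show inhibition; negative values down to -100 show cell death.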 A number with no mark means an inactive call. Calls of active or inactive are those of the source.

System: BT-549 breast
Assay: NCI-60 one-dose screen, 48 h (100 = growth as untreated, 0 = no growth, -100 = all killed)
Conditions: 10 µM unless noted
Description: Growth inhibition of the BT-549 human tumor cell line is measured as a screen for anti-cancer activity. Cells are grown in 96 well plates and exposed to the test compound for 48 hours. Compounds are tested at a single concentration, which is 10^-5 M for most compounds. The reported endpoint is percent growth (GI% or GIPRCNT), where numbers from 0 - 100% represent growth inhibition, and numbers from -100% - 0 represent cell death. For example, a value of 40 represents 60% growth inhibition. A value of 0 means no net growth occurred over the course of the experiment. A value of -40 indicates 40% of cells at the beginning of the experiment died by the end of the experiment. A value of -100 means all cells are dead at the end of the experiment.
NCI-60 Human Tumor Cell Lines Screen was performed using the standard one-dose NCI protocol, which is described in more detail at https://dtp.cancer.gov/discovery_development/nci-60/default.htm.
Compounds with GIPRCNT values below 10 were considered active. Activity score was based on GIPRCNT using the following formula: […]
Score is 0 for GIPRCNT values of 100 or above, 50 for GIPRCNT values of 0, and 100 for GIPRCNT values of -100.

Compound | growth
Cc1nn(-c2cc(=O)[nH]c3ccc(Cl)cc23)c(N)c1C#N | 111%
C=CC(=O)Nc1cccc(-c2nc(SC)nc(NCCc3ccc(OC)c(OC)c3)c2C#N)c1 | 25%
COc1ccc(-c2nc3ccc(-c4nc5ccc(N6CCN(c7ccncc7)CC6)cc5[nH]4)cc3[nH]2)cc1OC | 39.4%
COc1ccc2c(c1)O/C(=C\c1cccc(OCC(=O)Nc3nc4c(s3)CCCC4)c1)C2=O | 105%
O=C(Cc1ccc(/C=C/C(=O)c2ncc[nH]2)cc1)Nc1ccc(F)cc1 | 22.4%
O=C(/C=C/c1cccc(Cl)c1)c1ccc(O)c(CN2CCN(c3cc4c(cc3F)c(=O)c(C(=O)O)cn4C3CC3)CC2)c1 | 34%
CCCOc1cc2ccccc2cc1C(=O)Nc1nc(N)c2c(ccc3nccc32)[nH]1 | -41% (active)
COc1cc(C(=O)/C=C/c2cccnc2Nc2ccc(Cl)cc2)cc(OC)c1OC | -19.1% (active)
COc1cccc(C2=NN3C(C2)c2cc(Br)cc(OC)c2OC32CCN(Cc3ccccc3)CC2)c1 (stereo not given) | 110%
O=C(O)COc1ccc(Cl)cc1C1CCCCC1 | 117%
C=CC(=O)Nc1cccc(-c2nc(SC)nc(NCCN3CCOCC3)c2C#N)c1 | 87.7%
Cc1cc(N2CCN(C)CC2)nc(NC2CCCC(Nc3ccnc4cc(Cl)ccc34)C2)n1 (stereo not given) | -41.9% (active)
COc1ccc(NC(=O)c2ccc(/C=C/C(=O)c3ncc[nH]3)cc2)cc1 | 78.8%
Oc1cccc2ccc(N/N=C/c3cc(CN4CCOCC4)c(O)c4ncccc34)nc12 | 18.4%
N#CN1CC[C@H](C(=O)Nc2cc3cc(C(N)=O)ccc3cn2)C1 | -5.54% (active)
CCCCC[C@H]1C/C=C2/C(=O)C=C[C@@H]2C/C=C\CCCC(=O)O1 | -11.2% (active)
CC(C)(C)c1cc(C(C)(C)C)cc(S(=O)(=O)Nc2cc3ccccc3cc2C(=O)NCCN)c1 | 101%
Cc1[nH]c(-c2cc(N)ccc2Cl)c2c1C(=O)CCCC2 | 49.8%
C=C1c2nc3ccccc3n2C=C(c2ccc(Cl)cc2)N1Cc1ccc(OC)cc1 | 97.8%
C=C1C(=O)O[C@H]2[C@H]1CC/C(COC(=O)NCCc1ccc(OC)c(OC)c1)=C\CC[C@@]1(C)O[C@@H]21 | 64.3%

Compound | growth
Cc1ccc(OC(=O)c2ccc(Cl)cc2)cc1 | 100%
C#CCOc1ccc2ncnc(Nc3cccc(CNC(=O)CCl)c3)c2c1 | 47.7% [8.25 µM]
Cc1nc2ccccc2n1C(=O)C[C@@H]1NC(=S)NC1=O | 95.5%
O=C(CN(C(=O)Cn1c(=O)n2nnnc2c2ccccc21)c1ccccc1C(F)(F)F)Nc1ccc(C(F)(F)F)cc1 | 95.7%
CC(C)(C)c1cc(/C=N\NC(=O)/C=C/C=C/c2ccc3c(c2)OCO3)c(O)c(C(C)(C)C)c1 | 92.9%
COc1ccc(-n2nc(C)c3c(Nc4ccc(NC(=O)Nc5cccc(C(F)(F)F)c5)cc4)ncnc32)cc1 | 25.2%
CCOc1cc2ncc(C#N)c(Nc3ccc(OCc4cccc(F)c4)c(Cl)c3)c2cc1NC(=O)CCCCC1CCSS1 (stereo not given) | 98.5%
O=C(CCl)Oc1ccc(-c2ccccc2)c(Br)c1 | 104%
COc1cccc(/C=N/NC(=O)c2ccccc2Nc2ccnc(C(F)(F)F)c2)c1O | 25.8%
CCOC(=O)C(C)(C#N)C1C=CCCC1 (stereo not given) | 111%
Cc1nn(-c2cc(=O)[nH]c3ccccc23)c(N)c1C#N | 110%
CC/C=C\C/C=C\C[C@H]1C/C=C2/C(=O)C=C[C@@H]2C/C=C\CCC(=O)O1 | -3.33% (active)
O=C(C(=O)c1ccc2c(c1)OCO2)c1ccc2c(c1)OCO2 | 101%
CN(C)CCCNc1c2ccccc2nc2ccccc12 | 72.6%
C=C(C)[C@@H]1CC[C@]2(C(=O)OC)CC[C@]3(C)[C@H](CC[C@@H]4[C@@]5(C)C/C(=C/c6cccc(I)c6)C(=O)C(C)(C)[C@@H]5CC[C@]43C)[C@@H]12 | 101%
COc1ccc2c(c1)C(=O)/C(=C/c1ccccn1)CC2 | 96.4%
CCN(CC)CCCCNc1c2ccc(Cl)cc2nc2ccc(OC)cc12 | -29.5% (active)
COc1ccc2c(c1)C(=O)/C(=C/c1cccnc1)CC2 | 101%
O=S(=O)(Nc1ccc(NS(=O)(=O)c2ccccc2)c(Cl)c1)c1ccccc1 | 105%
O=C1c2cccc3cccc(c23)C(=O)N1CCCCCN1CCN(CCCCCOc2ccc(-c3nc4ccc(N5CCOCC5)cc4[nH]3)cc2)CC1 | 29.9%
